Test results as given in PubChem BioAssay (NCATS).
Unmarked numbers belong to inactive results. Inconclusive results are not listed. Active and inactive are the calls of the source. Unless noted, calls follow the shape of the dose curve; as a rule, active = well fitted curve in either direction with a large enough effect (not every such curve was filed as active); inconclusive = small, poorly fitted or top-dose-only effect, or another doubt; inactive = flat fitted curve, though single readings scatter.

What was measured:
[1] = target: Lysosomal acid glucosylceramidase (Homo sapiens) (UniProt P04062); experiment: Glucocerebrosidase-p2 (AID 348; in the data active = potency below about 10 µM; also: potency is read from the fitted curve at half-maximal effect); conditions: purified GBA, blue fluorogenic substrate, 40 min
Sequence of Lysosomal acid glucosylceramidase (Homo sapiens) (P04062 whole entry, looked up): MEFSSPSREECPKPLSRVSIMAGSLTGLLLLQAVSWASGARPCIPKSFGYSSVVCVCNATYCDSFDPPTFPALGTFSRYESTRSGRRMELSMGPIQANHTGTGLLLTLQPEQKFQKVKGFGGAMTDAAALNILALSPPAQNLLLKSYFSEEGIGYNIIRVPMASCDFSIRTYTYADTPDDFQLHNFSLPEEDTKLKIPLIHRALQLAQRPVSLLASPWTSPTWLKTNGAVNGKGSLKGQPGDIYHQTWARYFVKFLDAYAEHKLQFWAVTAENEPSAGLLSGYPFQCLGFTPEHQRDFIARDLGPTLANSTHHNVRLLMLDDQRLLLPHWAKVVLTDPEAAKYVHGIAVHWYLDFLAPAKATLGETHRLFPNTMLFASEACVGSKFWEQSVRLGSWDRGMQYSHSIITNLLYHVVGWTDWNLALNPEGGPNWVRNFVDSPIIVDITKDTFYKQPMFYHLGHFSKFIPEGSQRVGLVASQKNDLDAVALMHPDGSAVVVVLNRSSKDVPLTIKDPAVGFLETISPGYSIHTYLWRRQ
Outline: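 Normal human glucocerebrosidase (0.2 nM) with blue fluorogenic substrate (80 uM final) in citrate/phosphate pH 5.9 with 10mM sodium taurocholate, 0.01% tween-20; 40 min RT, NaOH/glycine stop; fluorescence Ex 365/Em 440; AC50 from a titration from 0.6 nM upwards.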

[2] = AP1 Signaling Pathway (AID 357); conditions: ME-180 AP-1-bla reporter, EGF-induced, beta-lactamase ratio, 5 h; at 7.69 µM (top of the series) unless noted; also: % is scaled to controls: 0 for no effect and ±100 for the full control effect
Outline: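 ME-180 cells with beta-lactamase reporter under AP-1 response element, stimulated with EC50 EGF; compounds tested in titration series, 5 h at 37 °C. CCF4 substrate added 2.5 h at room temperature; 460/530 nm emission ratio gave %activity and AC50.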

[3] = target: Cytochrome P450 1A2 (Homo sapiens) (UniProt P05177); experiment: p450-cyp1a2 (AID 410; calls by dose curve; also: potency is read from the fitted curve at half-maximal effect;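 as to activity change, negative = inhibition: -100% = full effect of reference inhibitor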); conditions: recombinant CYP1A2, luciferin-ME demethylation, luminescence; series mostly up to 11.4 µM
Sequence of Cytochrome P450 1A2 (Homo sapiens) (P05177 whole entry, looked up): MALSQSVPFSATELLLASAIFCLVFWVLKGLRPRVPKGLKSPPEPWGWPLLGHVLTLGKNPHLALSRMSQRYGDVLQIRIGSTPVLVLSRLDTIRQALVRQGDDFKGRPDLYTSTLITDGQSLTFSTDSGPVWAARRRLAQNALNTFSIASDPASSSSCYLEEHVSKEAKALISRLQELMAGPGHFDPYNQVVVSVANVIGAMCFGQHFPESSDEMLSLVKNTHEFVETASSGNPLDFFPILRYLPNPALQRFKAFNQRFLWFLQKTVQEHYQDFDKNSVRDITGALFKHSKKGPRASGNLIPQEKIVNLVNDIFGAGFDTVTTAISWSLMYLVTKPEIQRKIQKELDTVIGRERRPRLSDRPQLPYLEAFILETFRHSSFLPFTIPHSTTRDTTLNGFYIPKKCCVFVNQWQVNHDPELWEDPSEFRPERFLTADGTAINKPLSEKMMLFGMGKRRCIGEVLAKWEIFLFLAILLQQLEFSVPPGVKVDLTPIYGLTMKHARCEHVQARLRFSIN
Outline: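 Luminescent demethylation readout: Luciferin-ME (100uM, equal to Km) turned over by 20nM CYP1A2 for 60 min at room temperature after NADPH regeneration addition, following 10 min compound preincubation. Normalization used 57 uM furafylline as full inhibition.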

[4] = Stat Signaling Pathway (AID 446); conditions: ME-180 SIE beta-lactamase reporter, IL-6 stimulated, 5 h; at 7.69 µM (top of the series) unless noted;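 also: ME-180 cervical cancer cells given 40 pM IL-6 alongside compound; SIE-controlled beta-lactamase reporter measured as 460/530 nm FRET emission ratio; % is scaled to controls: 0 for no effect and ±100 for the full control effect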
Outline: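 Normalization used AC90 stimulation (300 pM IL-6) and AC90 inhibition (125 nM pan-JAK inhibitor at 40 pM IL-6). The underlying signal is SIE-driven beta-lactamase in ME-180 cells after 5 h IL-6 exposure with compound.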

[5] = target: Glucocorticoid receptor (Homo sapiens) (UniProt P04150); experiment: GR-GFP Redistribution (AID 450;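 active = compounds whose dose series gives a full or clear partial fitted curve of increased nuclear translocation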; also: potency is read from the fitted curve at half-maximal effect); conditions: U2OS GR-GFP nuclear translocation, laser cytometry, 2 h
Sequence of Glucocorticoid receptor (Homo sapiens) (P04150 whole entry, looked up, the tested form may be a part): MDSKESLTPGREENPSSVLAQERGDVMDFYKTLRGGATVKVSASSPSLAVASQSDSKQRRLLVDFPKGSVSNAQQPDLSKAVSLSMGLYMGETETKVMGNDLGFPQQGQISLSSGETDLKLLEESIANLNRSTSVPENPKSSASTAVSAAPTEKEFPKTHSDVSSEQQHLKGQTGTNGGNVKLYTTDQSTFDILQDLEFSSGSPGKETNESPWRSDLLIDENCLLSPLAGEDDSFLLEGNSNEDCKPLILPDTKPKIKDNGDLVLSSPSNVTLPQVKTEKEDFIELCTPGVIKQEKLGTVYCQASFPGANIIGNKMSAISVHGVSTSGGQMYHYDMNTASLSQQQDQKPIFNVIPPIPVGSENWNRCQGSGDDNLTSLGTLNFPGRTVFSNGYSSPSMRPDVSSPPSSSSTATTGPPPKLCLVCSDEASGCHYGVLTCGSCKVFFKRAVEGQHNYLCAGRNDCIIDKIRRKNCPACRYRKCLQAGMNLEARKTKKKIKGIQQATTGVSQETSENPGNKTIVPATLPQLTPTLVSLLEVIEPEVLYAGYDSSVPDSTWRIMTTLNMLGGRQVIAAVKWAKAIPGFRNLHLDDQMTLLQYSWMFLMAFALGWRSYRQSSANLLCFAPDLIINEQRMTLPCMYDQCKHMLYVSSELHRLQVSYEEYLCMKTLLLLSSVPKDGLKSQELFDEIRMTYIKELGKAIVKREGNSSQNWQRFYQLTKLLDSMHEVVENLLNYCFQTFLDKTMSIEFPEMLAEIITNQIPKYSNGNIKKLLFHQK

[6] = target: Glucocorticoid receptor (Homo sapiens) (UniProt P04150); experiment: GR-EFC Redistribution (AID 451; calls by dose curve; also: potency is read from the fitted curve at half-maximal effect); conditions: CHO-K1 GR-EFC translocation, beta-gal luminescence, 2 h
Outline: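 CHO-K1 cells stably expressing nuclear-localized β-gal enzyme acceptor and GR fused C-terminally to the enzyme donor fragment; ligand-driven nuclear translocation restores β-gal by complementation. Compounds titrated up to 46 uM final, 2 h at 37 °C; luminescence read.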

[7] = target: Mitogen-activated protein kinase 10 (Mus musculus) (UniProt Q61831); experiment: JNK3 AlphaScreen Assay (AID 530); conditions: JNK3 lysate, c-Jun phosphorylation; series mostly up to 11.4 µM;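 also: kinase came from lysate of stimulated human HepG2 cells; signal reports phosphorylation of biotinylated GST-cJun 1-79 at Ser73 with 10 µM ATP; % is scaled to controls: 0 for no effect and ±100 for the full control effect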
Outline: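 Phosphorylation of biotinylated GST-cJun(1-79) at Ser73 is measured by AlphaScreen proximity luminescence. Enzyme is JNK3 in HepG2 lysates activated with interleukin-1beta and tumor necrosis factor alpha; ATP is 10 uM final.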

[8] = target: 3',5'-cyclic-AMP phosphodiesterase 4B (Homo sapiens) (UniProt Q07343); experiment: qHTS Assay for Inhibitors of PDE-IV (AID 607; active = well fitted activation curve with a large enough effect in the main read-out, with a control signal flat, not every such curve was filed as active; also: % of control where 0% means no effect); conditions: HEK293 ACTOne CNG channel cells, membrane potential fluorescence; series mostly up to 22.9 µM
Sequence of 3',5'-cyclic-AMP phosphodiesterase 4B (Homo sapiens) (Q07343 whole entry, looked up): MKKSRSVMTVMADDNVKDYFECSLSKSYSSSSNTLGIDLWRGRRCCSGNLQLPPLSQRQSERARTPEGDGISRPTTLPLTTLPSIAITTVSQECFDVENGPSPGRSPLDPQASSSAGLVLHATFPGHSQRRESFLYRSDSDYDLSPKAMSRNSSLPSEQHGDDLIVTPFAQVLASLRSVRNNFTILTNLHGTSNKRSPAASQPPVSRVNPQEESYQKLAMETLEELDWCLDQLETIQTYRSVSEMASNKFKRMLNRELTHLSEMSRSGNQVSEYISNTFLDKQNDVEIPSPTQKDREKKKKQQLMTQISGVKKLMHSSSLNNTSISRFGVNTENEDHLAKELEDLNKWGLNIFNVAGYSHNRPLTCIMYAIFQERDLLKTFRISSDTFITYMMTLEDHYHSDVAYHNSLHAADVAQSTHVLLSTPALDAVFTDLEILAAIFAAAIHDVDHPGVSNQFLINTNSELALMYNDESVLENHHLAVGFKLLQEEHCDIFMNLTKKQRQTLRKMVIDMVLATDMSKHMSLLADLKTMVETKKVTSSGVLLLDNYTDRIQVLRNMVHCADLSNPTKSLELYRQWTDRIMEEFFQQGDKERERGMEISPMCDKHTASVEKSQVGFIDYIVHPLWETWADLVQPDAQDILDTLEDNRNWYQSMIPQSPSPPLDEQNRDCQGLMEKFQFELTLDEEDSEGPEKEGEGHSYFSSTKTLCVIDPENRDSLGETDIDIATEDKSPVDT
Outline: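 HEK293 ACTOne cells with CNG channel (1000/well), endogenous PDE4; membrane potential dye, compounds up to 22.9 uM final. Fluorescence Ex 535/Em 590; RO 20-1724 (100 uM final) as reference.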

[9] = target: Cytochrome P450 2D6 (Homo sapiens) (UniProt P10635); experiment: qHTS Assay for Inhibitors and Substrates of Cytochrome P450 2D6 (AID 891; active = well fitted curve in the direction sought with a large enough effect; an effect the other way counts as inactive or inconclusive; also: potency is read from the fitted curve at half-maximal effect; nearly all actives have a fitted effect of over 60% in size); conditions: recombinant CYP2D6, luciferin-ME EGE luminescence; series mostly up to 11.4 µM
Sequence of Cytochrome P450 2D6 (Homo sapiens) (P10635 whole entry, looked up): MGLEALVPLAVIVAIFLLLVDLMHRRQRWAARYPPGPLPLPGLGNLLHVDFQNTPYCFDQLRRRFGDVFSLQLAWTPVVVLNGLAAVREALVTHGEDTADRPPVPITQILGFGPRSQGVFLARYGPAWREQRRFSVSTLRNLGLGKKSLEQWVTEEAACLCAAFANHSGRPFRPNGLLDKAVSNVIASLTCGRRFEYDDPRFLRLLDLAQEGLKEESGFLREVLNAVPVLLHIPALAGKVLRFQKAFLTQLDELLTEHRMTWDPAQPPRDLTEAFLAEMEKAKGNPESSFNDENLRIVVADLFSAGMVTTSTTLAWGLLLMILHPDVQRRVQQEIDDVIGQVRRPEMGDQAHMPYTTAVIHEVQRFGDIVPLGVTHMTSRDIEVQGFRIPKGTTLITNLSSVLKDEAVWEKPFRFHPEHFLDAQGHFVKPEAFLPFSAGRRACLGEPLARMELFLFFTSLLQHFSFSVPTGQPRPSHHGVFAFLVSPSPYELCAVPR
Outline: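 Luminescent read-out of luciferin formed by 5 nM human CYP2D6 demethylating 30 uM Luciferin-ME EGE (Km level) over 60 min at room temperature after NADPH regeneration addition. Data normalized to full inhibition by 1.43 uM quinidine.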

[10] = target: Cytochrome P450 2C19 (Homo sapiens) (UniProt P33261); experiment: qHTS Assay for Inhibitors and Substrates of Cytochrome P450 2C19 (AID 899; active = well fitted curve in the direction sought with a large enough effect; an effect the other way counts as inactive or inconclusive; also: nearly all actives have a fitted effect of over 60% in size; also: potency is read from the fitted curve at half-maximal effect; as to activity, negative = inhibition: % is scaled to controls: 0 for no effect and ±100 for the full control effect); conditions: recombinant CYP2C19, luciferin-H EGE luminescence; series mostly up to 11.4 µM
Sequence of Cytochrome P450 2C19 (Homo sapiens) (P33261 whole entry, looked up): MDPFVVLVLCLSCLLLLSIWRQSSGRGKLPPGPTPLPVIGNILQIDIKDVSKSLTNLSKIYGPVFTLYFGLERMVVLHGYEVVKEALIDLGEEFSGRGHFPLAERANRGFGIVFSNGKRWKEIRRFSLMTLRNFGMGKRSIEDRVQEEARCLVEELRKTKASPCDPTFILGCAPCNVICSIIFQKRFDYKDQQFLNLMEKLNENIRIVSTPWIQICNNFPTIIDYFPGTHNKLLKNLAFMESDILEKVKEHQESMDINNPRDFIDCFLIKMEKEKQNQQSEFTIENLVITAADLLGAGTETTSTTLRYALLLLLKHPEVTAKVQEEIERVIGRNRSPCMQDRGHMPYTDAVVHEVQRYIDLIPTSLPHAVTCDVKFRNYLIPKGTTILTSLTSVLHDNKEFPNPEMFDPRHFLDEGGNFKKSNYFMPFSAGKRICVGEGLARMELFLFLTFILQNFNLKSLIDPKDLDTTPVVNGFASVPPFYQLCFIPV
Outline: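 In 50mM KPO4, the reaction held 5nM enzyme and KM-level (10uM) Luciferin-H EGE; it ran 60 min at 37C after NADPH regeneration and a 10 min compound preincubation. Luminescence values were scaled to 57uM ketoconazole as complete inhibition.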

[11] = target: Cytochrome P450 3A4 (Homo sapiens) (UniProt P08684); experiment: qHTS Assay for Inhibitors and Substrates of Cytochrome P450 3A4 (AID 884; active = well fitted curve in the direction sought with a large enough effect; an effect the other way counts as inactive or inconclusive; also: potency is read from the fitted curve at half-maximal effect; nearly all actives have a fitted effect of over 50% in size); conditions: recombinant CYP3A4, Luciferin-PPXE luminescence; series mostly up to 57.1 µM
Sequence of Cytochrome P450 3A4 (Homo sapiens) (P08684 whole entry, looked up): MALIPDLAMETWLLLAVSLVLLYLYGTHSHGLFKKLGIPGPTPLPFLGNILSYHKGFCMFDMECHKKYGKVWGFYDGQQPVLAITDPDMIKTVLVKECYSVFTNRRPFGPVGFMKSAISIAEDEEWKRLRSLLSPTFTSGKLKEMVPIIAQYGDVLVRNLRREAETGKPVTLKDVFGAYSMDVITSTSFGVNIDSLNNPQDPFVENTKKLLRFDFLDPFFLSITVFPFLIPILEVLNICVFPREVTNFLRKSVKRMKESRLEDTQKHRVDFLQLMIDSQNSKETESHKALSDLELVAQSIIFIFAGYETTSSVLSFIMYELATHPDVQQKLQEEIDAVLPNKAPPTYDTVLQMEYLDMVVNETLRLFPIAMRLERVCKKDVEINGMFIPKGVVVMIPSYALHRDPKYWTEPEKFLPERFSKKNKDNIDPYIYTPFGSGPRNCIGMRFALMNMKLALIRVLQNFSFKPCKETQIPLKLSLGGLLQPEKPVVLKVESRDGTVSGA
Outline: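 Luminescent readout of luciferin produced by CYP3A4 (20 nM) dealkylation of Luciferin-PPXE, 25 uM (its KM). NADPH-driven reaction ran 60 min at RT after 10 min compound preincubation; data scaled to 57 uM ketoconazole as 100% inhibition.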

[12] = target: Cytochrome P450 3A4 (Homo sapiens) (UniProt P08684); experiment: qHTS Assay for Activators of Cytochrome P450 3A4 (AID 885; active = well fitted curve in the direction sought with a large enough effect; an effect the other way counts as inactive or inconclusive; also: nearly all actives have a fitted effect of over 65% in size); conditions: recombinant CYP3A4, Luciferin-PPXE luminescence, 60 min; series mostly up to 11.4 µM
Outline: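 Human CYP3A4 dealkylates Luciferin-PPXE to luciferin, which luciferase detection converts to light. Substrate was at its KM (25uM), buffer 200mM KPO4, reaction 60 min at RT.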

[13] = qHTS Assay for Identification of Small Molecule Agonists for Hypoxia Response Element Signaling Pathway (AID 914; active = well fitted activation curve with a large enough effect in the signal ratio, with a control signal flat, not every such curve was filed as active; the % refers to the signal ratio; also: % of control where 0% means no effect); conditions: ME-180 (cervical carcinoma) HRE-bla reporter, beta-lactamase ratio, CoCl2, 17 h; activation: hits give high values
Outline: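 Cells were plated overnight, pin-dosed with compound in a titration series, co-stimulated with EC50 CoCl2 and incubated 17 hours at 37 degrees Celsius. CCF4 substrate was then loaded, and AC50 values came from the 460nm/530nm ratio.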

CN(Cc1cccc2ccccc12)Cc1cccc2ccccc12
Potency [1]: > 11.4 µM | activity change, negative = inhibition [2]: 6.28% | Potency [3]: 3.16 µM (active) | activity, negative = inhibition [4]: -2.17% | Potency [5]: > 46 µM | Potency [6]: > 9.22 µM | Potency [7]: inactive | Potency [8]: inactive | Potency [9]: 0.398 µM (active) | Potency [10]: 1.58 µM (active)

CN(C)CCCc1c2ccccc2nc2ccc(Cl)cc12
Potency [1]: > 11.4 µM | activity change, negative = inhibition [2]: 14.2% | Potency [3]: 3.98 µM (active) | activity, negative = inhibition [4]: 18.2% | Potency [5]: > 46 µM | Potency [6]: > 9.22 µM | Potency [7]: inactive | Potency [8]: inactive | Potency [9]: 1.58 µM (active)

NS(=O)(=O)c1ccc(N=Nc2nc3[nH]cnc(=S)c3[nH]2)cc1
Potency [1]: > 11.4 µM | activity change, negative = inhibition [2]: 2.31% | Potency [3]: 6.31 µM (active) | activity, negative = inhibition [4]: 14.2% | Potency [5]: > 46 µM | Potency [7]: inactive | Potency [8]: inactive

CC1CCN(CC(=O)N2c3ccccc3Sc3cc4ccccc4cc32)CC1
Potency [1]: > 11.4 µM | activity change, negative = inhibition [2]: 28.3% | Potency [3]: 3.98 µM (active) | activity, negative = inhibition [4]: 9.28% | Potency [5]: > 46 µM | Potency [6]: > 9.22 µM | Potency [7]: inactive | Potency [11]: 3.98 µM (active) | Potency [12]: inactive | Potency [9]: 3.98 µM (active) | Potency [10]: 3.16 µM (active)

CN(C)S(=O)(=O)c1ccc(Nc2ccc(O)c3c2C(=O)c2c([N+](=O)[O-])ccc(O)c2C3=O)cc1
Potency [1]: > 11.4 µM | activity change, negative = inhibition [2]: -13.4% | Potency [3]: 0.126 µM (active) | activity, negative = inhibition [4]: 23.6% | Potency [5]: > 46 µM | Potency [6]: > 9.22 µM | Potency [8]: inactive | Potency [12]: inactive

c1ccc(C[n+]2cccc(-c3cc4ccccc4[nH]3)c2)cc1
Potency [1]: > 11.4 µM | activity change, negative = inhibition [2]: 2.74% | Potency [3]: 1.26 µM (active) | activity, negative = inhibition [4]: -0.473% | Potency [5]: > 46 µM | Potency [6]: > 9.22 µM | Potency [7]: inactive | Potency [8]: inactive | Potency [9]: 1.26 µM (active)

Cc1nc2cnc(Oc3ccccc3)nc2n(CCc2ccccc2)c1=O
Potency [1]: > 11.4 µM | activity change, negative = inhibition [2]: 17.9% | Potency [3]: 3.16 µM (active) | activity, negative = inhibition [4]: -2.9% | Potency [5]: > 9.22 µM | Potency [6]: > 46 µM | Potency [7]: inactive | Potency [12]: inactive

Clc1ccc(Cl)c(SCCCN2CCNCC2)c1
Potency [1]: > 11.4 µM | activity change, negative = inhibition [2]: 3.23% | Potency [3]: 0.501 µM (active) | activity, negative = inhibition [4]: -0.882% | Potency [5]: > 46 µM | Potency [6]: > 9.22 µM | Potency [7]: inactive | Potency [8]: inactive | Potency [9]: 2.51 µM (active)

Cc1ccc2nc(N/N=C\c3cccc(C)n3)cc(C)c2c1
Potency [1]: > 11.4 µM | activity change, negative = inhibition [2]: -4.58% | Potency [3]: 0.631 µM (active) | activity, negative = inhibition [4]: 7.26% | Potency [5]: > 46 µM | Potency [6]: > 9.22 µM | Potency [7]: inactive | Potency [8]: inactive | Potency [12]: inactive | Potency [9]: 3.16 µM (active)

Nc1ccccc1S[C@@H](C[N+](=O)[O-])c1ccc2c(c1)OCO2
Potency [1]: > 11.4 µM | activity change, negative = inhibition [2]: 11.2% | Potency [3]: 0.631 µM (active) | activity, negative = inhibition [4]: -19.6% | Potency [5]: > 46 µM | Potency [6]: > 9.22 µM | Potency [7]: inactive | Potency [12]: inactive | Potency [9]: 3.98 µM (active) | Potency [10]: 1.58 µM (active)

CC1(C)N=C(N)N=C(N)N1c1cccc(OCc2cccc([N+](=O)[O-])c2)c1
Potency [1]: > 11.4 µM | activity change, negative = inhibition [2]: -5.25% | Potency [3]: 5.01 µM (active) | activity, negative = inhibition [4]: -5.32% | Potency [5]: > 46 µM | Potency [6]: > 9.22 µM | Potency [7]: inactive | Potency [8]: inactive | Potency [10]: inactive | activation [13]: 5.31%

O=C(O)/C(=C\c1ccncc1)c1cccc2ccccc12
Potency [1]: > 11.4 µM | activity change, negative = inhibition [2]: -1.57% | Potency [3]: 3.98 µM (active) | activity, negative = inhibition [4]: 7.21% | Potency [5]: > 46 µM | Potency [6]: > 9.22 µM | Potency [7]: inactive | Potency [8]: inactive | Potency [10]: 2.51 µM (active)

c1ccc2c[n+](Cc3ccnc4ccccc34)ccc2c1
Potency [1]: 8.58 µM (active) | activity change, negative = inhibition [2]: 12.4% | activity change, negative = inhibition [3]: -21.8% [at 2.29 µM] | activity, negative = inhibition [4]: -6.6% | Potency [5]: > 46 µM | Potency [6]: > 9.22 µM | Potency [7]: inactive | Potency [8]: inactive | Potency [12]: inactive | Potency [9]: 3.16 µM (active)

Clc1ccc(Cl)c(Nc2ccnc(SCc3ccccc3)n2)c1
Potency [1]: > 11.4 µM | activity change, negative = inhibition [2]: 1.81% | Potency [3]: 0.501 µM (active) | activity, negative = inhibition [4]: 0.24% | Potency [5]: > 46 µM | Potency [6]: > 9.22 µM | Potency [7]: inactive | Potency [8]: inactive | Potency [12]: inactive | Potency [10]: 5.01 µM (active) | activation [13]: -13.8%

CN(C)c1ccc(-c2nc(Nc3ccncc3)c3ccccc3n2)cc1
Potency [1]: 3.67 µM (active) | activity change, negative = inhibition [2]: -10.7% | Potency [3]: 0.501 µM (active) | activity, negative = inhibition [4]: -28.2% | Potency [5]: > 46 µM | Potency [6]: > 46 µM | Potency [8]: inactive | Potency [11]: 7.94 µM (active) | Potency [12]: inactive
